One molecule from the supplement of paper PMC11732987, “Enantioselective OTUD7B fragment discovery through chemoproteomics screening and high-throughput optimisation” (Communications Chemistry, 2025) can be followed below.

Unmarked numbers belong to inactive results.

Holding throughout (assay): log2 ratio of Biotin-Ahx-Ub-VS probe labelling (fragment/DMSO); higher = less target engagement (more negative = stronger competition), active = hit call of the paper (q ≤ 0.05, log2 ratio ≤ -1)
Conditions in all cases: compound concentration: 200 uM; treatment time: 3 h

Experiment [1] addresses T1, USP19 (UniProt O94966).
T1 sequence (whole entry): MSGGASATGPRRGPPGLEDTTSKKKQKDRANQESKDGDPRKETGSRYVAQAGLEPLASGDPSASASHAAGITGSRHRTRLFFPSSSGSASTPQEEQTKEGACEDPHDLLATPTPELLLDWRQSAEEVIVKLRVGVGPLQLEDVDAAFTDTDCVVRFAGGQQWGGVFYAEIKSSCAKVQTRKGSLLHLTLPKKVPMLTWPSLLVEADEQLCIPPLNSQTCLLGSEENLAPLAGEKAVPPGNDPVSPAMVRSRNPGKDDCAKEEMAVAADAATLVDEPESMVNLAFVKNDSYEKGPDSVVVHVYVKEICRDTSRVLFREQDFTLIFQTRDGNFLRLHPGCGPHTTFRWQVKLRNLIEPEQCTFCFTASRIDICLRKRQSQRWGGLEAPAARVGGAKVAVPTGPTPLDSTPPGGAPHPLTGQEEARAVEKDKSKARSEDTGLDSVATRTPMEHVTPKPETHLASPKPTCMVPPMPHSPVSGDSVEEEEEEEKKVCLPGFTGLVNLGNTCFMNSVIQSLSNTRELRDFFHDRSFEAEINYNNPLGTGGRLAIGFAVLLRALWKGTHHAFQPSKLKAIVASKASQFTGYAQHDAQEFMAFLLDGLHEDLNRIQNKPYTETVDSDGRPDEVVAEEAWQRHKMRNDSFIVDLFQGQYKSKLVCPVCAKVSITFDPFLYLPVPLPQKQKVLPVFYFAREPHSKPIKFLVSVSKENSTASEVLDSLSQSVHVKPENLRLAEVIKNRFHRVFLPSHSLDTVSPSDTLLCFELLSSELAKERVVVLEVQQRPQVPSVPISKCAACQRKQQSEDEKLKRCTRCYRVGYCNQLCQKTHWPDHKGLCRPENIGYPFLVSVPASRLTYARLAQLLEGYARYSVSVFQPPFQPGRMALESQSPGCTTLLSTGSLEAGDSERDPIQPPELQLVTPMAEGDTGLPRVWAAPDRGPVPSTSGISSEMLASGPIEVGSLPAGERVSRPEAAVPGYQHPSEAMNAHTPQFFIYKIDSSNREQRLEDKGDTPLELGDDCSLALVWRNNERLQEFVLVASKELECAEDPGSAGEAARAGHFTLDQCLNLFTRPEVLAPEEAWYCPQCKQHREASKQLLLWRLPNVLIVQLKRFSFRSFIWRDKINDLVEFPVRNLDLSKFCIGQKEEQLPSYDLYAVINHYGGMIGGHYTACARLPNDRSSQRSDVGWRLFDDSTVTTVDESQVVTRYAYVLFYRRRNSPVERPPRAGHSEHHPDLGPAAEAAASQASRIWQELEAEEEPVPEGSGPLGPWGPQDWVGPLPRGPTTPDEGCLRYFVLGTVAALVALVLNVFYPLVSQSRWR
The gist of the method:
(§1)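 Labelled DUBs from HEK293T lysate were NeutrAvidin-enriched, digested with LysC and trypsin, and run by diaPASEF LC-MS/MS. Before that, each 495 µg sample in Tris/CHAPS/IGEPAL buffer with protease inhibitors was treated in triplicate with fragment at 200 µM or vehicle for 3 h, then with Biotin-Ahx-Ub-VS at 0.5 µM final for 1 h. Values are average log2 ratios of fragment over vehicle by unpaired t-test, based on global-median-normalised Spectronaut label-free quantities from proteins with ≥2 unique peptides.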

Experiment [2] concerns the target T2, USP22 (UniProt Q9UPT9).
T2 sequence (whole entry): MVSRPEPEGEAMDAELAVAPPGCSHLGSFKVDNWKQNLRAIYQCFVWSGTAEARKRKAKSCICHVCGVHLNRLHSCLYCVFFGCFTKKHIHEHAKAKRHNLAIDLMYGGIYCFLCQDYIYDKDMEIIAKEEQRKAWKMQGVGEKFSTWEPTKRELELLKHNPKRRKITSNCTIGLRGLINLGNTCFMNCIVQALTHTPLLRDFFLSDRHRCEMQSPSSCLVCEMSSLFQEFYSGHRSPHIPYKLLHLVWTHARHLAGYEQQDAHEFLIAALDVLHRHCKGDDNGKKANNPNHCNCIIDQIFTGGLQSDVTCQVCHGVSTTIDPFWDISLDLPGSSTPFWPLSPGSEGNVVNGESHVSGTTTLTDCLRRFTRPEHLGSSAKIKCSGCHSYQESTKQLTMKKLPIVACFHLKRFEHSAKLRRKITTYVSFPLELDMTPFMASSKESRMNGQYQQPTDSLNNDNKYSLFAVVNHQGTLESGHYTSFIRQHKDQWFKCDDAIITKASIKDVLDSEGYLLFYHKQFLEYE
The gist of the method:
as §1

The target of experiment [3] is USP24 (UniProt Q9UPU5). The gist of the method:
as §1

Experiment [4] has as its target T3, USP25 (UniProt Q9UHP3).
T3 sequence (whole entry): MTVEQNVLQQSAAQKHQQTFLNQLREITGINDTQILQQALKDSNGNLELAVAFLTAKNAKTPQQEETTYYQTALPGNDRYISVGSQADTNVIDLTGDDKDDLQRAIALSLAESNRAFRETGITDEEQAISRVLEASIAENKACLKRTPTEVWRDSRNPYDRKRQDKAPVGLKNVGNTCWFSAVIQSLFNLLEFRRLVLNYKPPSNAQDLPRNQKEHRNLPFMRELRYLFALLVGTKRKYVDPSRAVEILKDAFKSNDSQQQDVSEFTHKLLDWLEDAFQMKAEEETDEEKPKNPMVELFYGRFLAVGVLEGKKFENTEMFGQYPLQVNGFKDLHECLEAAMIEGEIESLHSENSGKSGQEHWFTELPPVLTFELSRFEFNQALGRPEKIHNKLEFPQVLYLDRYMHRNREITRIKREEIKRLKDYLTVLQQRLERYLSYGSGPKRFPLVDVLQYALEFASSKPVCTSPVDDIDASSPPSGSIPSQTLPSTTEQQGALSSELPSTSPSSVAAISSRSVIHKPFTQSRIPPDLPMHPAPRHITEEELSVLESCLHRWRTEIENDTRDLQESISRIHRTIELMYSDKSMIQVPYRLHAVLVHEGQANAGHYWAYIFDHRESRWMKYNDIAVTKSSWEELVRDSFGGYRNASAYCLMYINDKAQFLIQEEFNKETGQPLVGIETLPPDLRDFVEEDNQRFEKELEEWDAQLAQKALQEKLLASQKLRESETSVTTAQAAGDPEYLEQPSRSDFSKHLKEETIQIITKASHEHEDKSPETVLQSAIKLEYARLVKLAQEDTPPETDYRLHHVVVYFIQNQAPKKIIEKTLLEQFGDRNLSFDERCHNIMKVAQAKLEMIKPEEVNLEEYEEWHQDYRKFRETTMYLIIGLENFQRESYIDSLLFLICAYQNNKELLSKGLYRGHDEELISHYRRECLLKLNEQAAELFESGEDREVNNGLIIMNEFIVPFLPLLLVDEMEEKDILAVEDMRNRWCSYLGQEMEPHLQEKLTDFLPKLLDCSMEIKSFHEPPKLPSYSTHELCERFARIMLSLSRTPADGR
The gist of the method:
as §1

The target of experiment [5] is T4, USP28 (UniProt Q96RU2).
T4 sequence (whole entry): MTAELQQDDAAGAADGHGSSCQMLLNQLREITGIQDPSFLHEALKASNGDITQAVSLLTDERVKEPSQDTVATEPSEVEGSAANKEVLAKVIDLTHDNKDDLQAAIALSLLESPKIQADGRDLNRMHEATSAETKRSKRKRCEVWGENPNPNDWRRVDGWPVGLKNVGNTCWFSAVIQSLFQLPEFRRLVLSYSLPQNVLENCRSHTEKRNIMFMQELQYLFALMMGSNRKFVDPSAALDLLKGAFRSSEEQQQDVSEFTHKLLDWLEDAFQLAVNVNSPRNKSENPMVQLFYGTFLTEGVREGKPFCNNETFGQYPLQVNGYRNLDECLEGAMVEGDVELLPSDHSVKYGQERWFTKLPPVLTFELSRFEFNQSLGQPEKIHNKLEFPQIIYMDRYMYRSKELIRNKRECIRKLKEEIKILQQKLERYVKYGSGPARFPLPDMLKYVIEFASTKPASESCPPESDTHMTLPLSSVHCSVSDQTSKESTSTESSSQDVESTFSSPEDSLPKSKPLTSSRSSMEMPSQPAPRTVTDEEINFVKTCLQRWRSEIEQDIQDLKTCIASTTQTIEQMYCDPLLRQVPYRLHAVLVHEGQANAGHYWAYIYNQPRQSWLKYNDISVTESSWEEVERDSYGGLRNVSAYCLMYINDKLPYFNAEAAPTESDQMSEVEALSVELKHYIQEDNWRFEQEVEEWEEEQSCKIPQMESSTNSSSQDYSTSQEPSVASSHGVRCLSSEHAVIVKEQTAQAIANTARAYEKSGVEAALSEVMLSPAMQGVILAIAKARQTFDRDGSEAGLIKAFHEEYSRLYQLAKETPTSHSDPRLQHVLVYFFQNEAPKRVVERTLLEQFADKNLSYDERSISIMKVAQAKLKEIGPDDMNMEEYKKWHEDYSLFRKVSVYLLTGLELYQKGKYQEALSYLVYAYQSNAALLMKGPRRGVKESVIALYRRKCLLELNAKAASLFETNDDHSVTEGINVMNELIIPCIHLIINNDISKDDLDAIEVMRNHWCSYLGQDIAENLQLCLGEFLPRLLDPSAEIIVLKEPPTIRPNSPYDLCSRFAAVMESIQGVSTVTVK
The gist of the method: as §1

USP24, sequence (Q9UPU5 whole entry): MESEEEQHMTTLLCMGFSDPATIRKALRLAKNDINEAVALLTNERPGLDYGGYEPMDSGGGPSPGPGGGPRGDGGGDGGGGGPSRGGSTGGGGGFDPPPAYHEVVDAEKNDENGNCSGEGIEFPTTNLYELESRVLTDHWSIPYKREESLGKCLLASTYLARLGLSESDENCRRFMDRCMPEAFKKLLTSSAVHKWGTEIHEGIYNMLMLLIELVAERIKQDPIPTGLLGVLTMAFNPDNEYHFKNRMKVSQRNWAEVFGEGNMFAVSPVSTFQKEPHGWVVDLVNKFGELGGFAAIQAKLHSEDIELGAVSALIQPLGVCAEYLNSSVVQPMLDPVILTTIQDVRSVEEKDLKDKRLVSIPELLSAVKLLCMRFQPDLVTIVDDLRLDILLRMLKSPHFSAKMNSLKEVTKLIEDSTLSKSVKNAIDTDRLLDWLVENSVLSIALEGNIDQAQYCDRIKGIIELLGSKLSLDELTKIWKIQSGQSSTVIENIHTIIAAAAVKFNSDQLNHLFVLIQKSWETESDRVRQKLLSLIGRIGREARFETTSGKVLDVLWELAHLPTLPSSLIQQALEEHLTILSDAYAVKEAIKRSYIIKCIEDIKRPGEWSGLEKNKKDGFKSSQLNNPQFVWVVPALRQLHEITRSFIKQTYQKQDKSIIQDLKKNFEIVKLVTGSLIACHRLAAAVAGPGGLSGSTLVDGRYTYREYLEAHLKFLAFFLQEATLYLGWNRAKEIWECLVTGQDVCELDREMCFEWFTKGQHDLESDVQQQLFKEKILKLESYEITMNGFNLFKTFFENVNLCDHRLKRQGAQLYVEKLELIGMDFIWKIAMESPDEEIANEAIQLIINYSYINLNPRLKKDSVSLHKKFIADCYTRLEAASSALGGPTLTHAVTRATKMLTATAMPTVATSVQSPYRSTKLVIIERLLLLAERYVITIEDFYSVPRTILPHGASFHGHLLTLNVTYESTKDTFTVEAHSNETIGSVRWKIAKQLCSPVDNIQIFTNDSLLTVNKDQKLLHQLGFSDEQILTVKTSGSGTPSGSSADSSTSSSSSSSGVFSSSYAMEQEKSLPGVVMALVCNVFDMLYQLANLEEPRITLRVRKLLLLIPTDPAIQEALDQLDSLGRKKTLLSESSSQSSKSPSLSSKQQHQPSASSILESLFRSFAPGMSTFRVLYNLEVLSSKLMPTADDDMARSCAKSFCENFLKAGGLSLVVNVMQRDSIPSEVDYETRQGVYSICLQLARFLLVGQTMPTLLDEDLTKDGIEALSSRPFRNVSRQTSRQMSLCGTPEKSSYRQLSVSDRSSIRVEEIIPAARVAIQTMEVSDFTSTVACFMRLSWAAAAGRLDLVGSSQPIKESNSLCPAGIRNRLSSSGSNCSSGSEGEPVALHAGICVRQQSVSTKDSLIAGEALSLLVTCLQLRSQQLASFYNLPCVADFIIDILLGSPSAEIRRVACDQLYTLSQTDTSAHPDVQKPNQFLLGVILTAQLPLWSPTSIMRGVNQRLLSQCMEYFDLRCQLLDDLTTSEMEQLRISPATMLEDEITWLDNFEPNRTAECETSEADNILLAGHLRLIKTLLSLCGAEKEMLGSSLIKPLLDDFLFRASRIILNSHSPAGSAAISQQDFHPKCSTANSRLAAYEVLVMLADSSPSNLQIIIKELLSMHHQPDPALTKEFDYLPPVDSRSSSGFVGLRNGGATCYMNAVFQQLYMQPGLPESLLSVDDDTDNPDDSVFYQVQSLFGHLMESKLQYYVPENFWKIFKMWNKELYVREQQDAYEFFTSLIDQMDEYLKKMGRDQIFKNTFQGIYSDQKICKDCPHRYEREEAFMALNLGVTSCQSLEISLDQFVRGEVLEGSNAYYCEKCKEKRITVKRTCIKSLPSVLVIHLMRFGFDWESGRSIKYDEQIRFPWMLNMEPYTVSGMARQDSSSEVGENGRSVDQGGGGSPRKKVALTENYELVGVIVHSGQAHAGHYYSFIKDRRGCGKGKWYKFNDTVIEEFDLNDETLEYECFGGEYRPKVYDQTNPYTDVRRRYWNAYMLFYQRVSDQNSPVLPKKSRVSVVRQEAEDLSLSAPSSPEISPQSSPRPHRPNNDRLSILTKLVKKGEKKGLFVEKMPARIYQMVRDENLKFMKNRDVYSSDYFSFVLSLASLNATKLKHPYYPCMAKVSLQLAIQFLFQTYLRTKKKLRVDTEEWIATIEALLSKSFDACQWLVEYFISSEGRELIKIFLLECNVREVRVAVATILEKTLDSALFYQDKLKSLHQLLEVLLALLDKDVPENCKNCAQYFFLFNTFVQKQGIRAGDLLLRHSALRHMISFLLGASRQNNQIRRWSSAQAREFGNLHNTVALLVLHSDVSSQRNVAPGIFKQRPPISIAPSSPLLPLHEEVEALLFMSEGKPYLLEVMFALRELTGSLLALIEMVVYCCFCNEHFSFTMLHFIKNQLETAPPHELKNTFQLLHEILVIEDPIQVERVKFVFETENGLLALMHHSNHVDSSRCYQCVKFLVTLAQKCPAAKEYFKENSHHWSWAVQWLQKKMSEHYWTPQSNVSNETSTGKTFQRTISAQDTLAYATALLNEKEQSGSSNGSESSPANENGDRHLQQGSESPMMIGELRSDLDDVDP

`CC1Cc2ccccc2N1C(=O)CCl` (stereo not given): the “log2 ratio of Biotin-Ahx-Ub-VS probe labelling” value in experiment [1] is -0.643; in experiment [2], -0.161; in experiment [3] it was -1.61 (active); in experiment [4] it was -0.876; in experiment [5], -0.929.
